Our source for the sensor-assay potency score (higher = more potent) values is the OligoGym collection.
Note: reference of the scale not given here.

The first assay addresses CXCL1. Put plainly: pooled miR-30 sensor sort-seq; sequence = guide strand. The note with it: shRNA.
TCGATGATTTTCTTAACTATGG registered a sensor-assay potency score (higher = more potent) of -1.57.

For the sequence ATGATTTTCTTAACTATGGGGG, the sensor-assay potency score (higher = more potent) is -0.365.

Regarding TTCGATGATTTTCTTAACTATG, the sensor-assay potency score (higher = more potent) is -1.26.

TGAGGCAAGCTTTCCGCCCATT had a sensor-assay potency score (higher = more potent) of -1.55.

The sequence TTGAGGCAAGCTTTCCGCCCAT yielded a sensor-assay potency score (higher = more potent) of -0.645.

Consider TTCACGTTCACACTTTGGATGT, for which the sensor-assay potency score (higher = more potent) was -1.04.

A further assay has as its target CXCL3. The assay is described as above. The note with it: shRNA.
Regarding TACATAAATAAGTAGAACCCTC, the sensor-assay potency score (higher = more potent) is -0.724.

The sequence TTTGATGAAACACACTCACATC registered a sensor-assay potency score (higher = more potent) of -1.05.

In the case of TTCGATGATTTTCTGAACCATG, the sensor-assay potency score (higher = more potent) was -0.954.

ATGATTTTCTGAACCATGGGGG returned a sensor-assay potency score (higher = more potent) of -0.165.

TTGAGACAAGCTTTCTTCCCAT: the sensor-assay potency score (higher = more potent) amounted to 0.654.

TAAATAATCAGGACTGAGCTAT returned a sensor-assay potency score (higher = more potent) of -0.218.

Turning to TGAGACAAGCTTTCTTCCCATT, the sensor-assay potency score (higher = more potent) was -1.23.

Turning to TGCAGTGTCTGCAAGCACTGGC, the sensor-assay potency score (higher = more potent) was 0.137.

Turning to TAAATAAGTAGAACCCTCGTAA, the sensor-assay potency score (higher = more potent) is -0.0177.

In the case of TTTCTTCCCATTCTTGAGTGTG, the sensor-assay potency score (higher = more potent) was -0.403.

As to TTGTTCAGTATCTTTTCGATGA, the sensor-assay potency score (higher = more potent) was -0.149.

Sequence TAGTCAAACACATTAAGTCCTT displayed a sensor-assay potency score (higher = more potent) of -0.625.

A further assay deals with CXorf40A. The assay is described as above. The note with it: shRNA.
In turn, TTCAGGTTGGTCAGTACAGCTT showed a sensor-assay potency score (higher = more potent) of -0.578.

Consider TACAGCTTGATTTTCTAGTTCC, for which the sensor-assay potency score (higher = more potent) is 0.219.

Take TCCACCAGCAGCTCCCGCCAGG: the sensor-assay potency score (higher = more potent) was -1.9.

The sequence TCAGTACAGCTTGATTTTCTAG gave a sensor-assay potency score (higher = more potent) of -0.864.

The sequence TTGGTCAGTACAGCTTGATTTT yielded a sensor-assay potency score (higher = more potent) of -1.4.

In turn, TCAGGTTGGTCAGTACAGCTTG displayed a sensor-assay potency score (higher = more potent) of 0.439.

A further assay has as its target CXorf41. Described as above. The note with it: shRNA.
TTGAGCTCTTCTATTTGGGGTG yielded a sensor-assay potency score (higher = more potent) of 0.00833.

TTATCAACAGCTTCTTCTGAGG displayed a sensor-assay potency score (higher = more potent) of -1.2.

In the case of TAACTGAAGAAACACTCTCAAA, the sensor-assay potency score (higher = more potent) was -1.54.

As to TATATCTTCAGTTCCCACCTGC, the sensor-assay potency score (higher = more potent) came out at 0.748.

The sequence TATCATCATATTCTGCTCCTTC returned a sensor-assay potency score (higher = more potent) of 0.467.

Take TTTATTACCTGTATATTCCAGA: the sensor-assay potency score (higher = more potent) worked out at 0.269.

For the sequence TAACATCCCACATATCATCATA, the sensor-assay potency score (higher = more potent) was -1.24.

For the sequence TAACTCTCTTTTCATAGTCATA, the sensor-assay potency score (higher = more potent) is -1.66.

For the sequence TTAGCCACTAGTTCACTGCAAC, the sensor-assay potency score (higher = more potent) was -0.799.

With TAGTTCACTGCAACAACCTGTT, the sensor-assay potency score (higher = more potent) is -0.276.

The sequence TTCTTCAGGATTAAGTAGCTTA had a sensor-assay potency score (higher = more potent) of 0.137.

The sequence TTCAATTATGTAATTGACCATG registered a sensor-assay potency score (higher = more potent) of -1.17.

A further assay has as its target CXorf56. The description is as above. The note with it: shRNA.
In the case of TTGCCCATGTCTTTGGTCCGTT, the sensor-assay potency score (higher = more potent) was -0.538.

TTCATTTTCGCTTTCTTGGCTT displayed a sensor-assay potency score (higher = more potent) of 0.484.

As to TTTCTCTAACTGGCAGTCCAGC, the sensor-assay potency score (higher = more potent) is -1.26.

For TATGAGTCAGCAACTTCCCTAG, the sensor-assay potency score (higher = more potent) was 0.0765.
